CDC25B-CDK2 inh: human CDC25B-CDK2/CyclinA binding inhibition | P30305+P24941 | HTRF CDC25B-CDK2/CyclinA binding, anti-His/anti-Flag; stronger effect = higher value | z-score (concentration not given with the values) | hit rate 0.72% among 94,000 | AID 1259370; in the data active means z-score above about 3.2
TAR Tat displ: HIV-1 TAR-Tat binding disruption | HIV-1 TAR RNA, Tat peptide displacement FRET; stronger effect = higher value | z-score (concentration not given with the values) | hit rate 0.6% among 100,000; active means z-score of 3 or more in at least 2 runs
Numbers without * were called inactive; ! = a repeat was not active. Shown are actives, neighbours in structure and some others; about 0.9% of the full set was active somewhere.

For COC(=O)c1sc2nc3c(cc2c1N)CN(C)CC3 the results were CDC25B-CDK2 inh 0.56 and TAR Tat displ -0.26.
`Cc1nn(-c2ccccc2Cl)c2c1C(c1cccs1)SCC(=O)N2` (stereo not given) gave CDC25B-CDK2 inh -2.1 and TAR Tat displ -1.9.
`O=C(Nc1ccccc1)Nc1cnns1` gave CDC25B-CDK2 inh 20* and TAR Tat displ -0.51.
`O=c1cccc2n1CC1CC2CN(Cc2nnc(-c3ccc4c(c3)OCO4)o2)C1` (stereo not given) gave CDC25B-CDK2 inh -1.2 and TAR Tat displ 0.76.
Cn1cc(/C=C/c2nc3ccccc3c(=O)n2-c2ccccn2)c2ccccc21 was read as CDC25B-CDK2 inh 0.98 and TAR Tat displ -0.43.
Cc1cc(C)nc(-n2nc(-c3ccccc3)c3c2NC(=O)CSC3c2ccccc2F)n1 (stereo not given) was read as CDC25B-CDK2 inh -2.5 and TAR Tat displ -0.82.
Screening CC[C@@H](CO)NC(=O)[C@@H]1C=C2c3cccc4[nH]cc(c34)C[C@H]2N(C)C1 returned CDC25B-CDK2 inh 4.2* and TAR Tat displ 0.85.
COc1cc2c(cc1O)C(C)NCC2 (stereo not given) was read as TAR Tat displ 0.43.
`CCC1(C(=O)c2ccc(Cl)cc2)C2c3cc(Br)ccc3OC(=O)C21C(=O)OC` (stereo not given) gave CDC25B-CDK2 inh 1.8 and TAR Tat displ 0.26.
Screening CCc1ccc(CNCCc2c[nH]c3ccccc23)cc1 returned CDC25B-CDK2 inh -0.73 and TAR Tat displ 0.71.
`Cn1nc(-c2ccccc2)nc2c(=O)n(C)c(=O)nc1-2` gave CDC25B-CDK2 inh 5.8* and TAR Tat displ -4.7.
`COc1cc2c(cc1OC)-c1c(OC)c(OC)cc3c1C(C2)N(C)CC3` (stereo not given) gave CDC25B-CDK2 inh -6.7 and TAR Tat displ 6.3*.
`COc1cc2c3c(c1O)-c1c(cccc1OC)CC3N(C)CC2` (stereo not given) gave CDC25B-CDK2 inh -0.03 and TAR Tat displ -11.
`CCC(C)N1CCN(Cc2c[nH]c3ccccc23)CC1` (stereo not given) gave CDC25B-CDK2 inh -1.1.
For NC(Cc1cc(O)c(O)cc1O)C(=O)O (stereo not given) the results were CDC25B-CDK2 inh 20*.
`O=C1C2CCN(CC2)C1Cc1ccc(OCCOc2ccccc2)cc1` (stereo not given) gave CDC25B-CDK2 inh -0.64 and TAR Tat displ 0.32.
Screening OC12CN3CN(CN(C3)C1)C2 returned CDC25B-CDK2 inh -2.5.
Screening COc1cc2c(cc1O)CC1c3c(cc(O)c(OC)c3-2)CCN1C (stereo not given) returned TAR Tat displ 7.7*.
For Cc1nn(-c2nc3ccccc3s2)c2c1C(c1ccccc1F)SCC(=O)N2 (stereo not given) the results were CDC25B-CDK2 inh -1.9 and TAR Tat displ 1.
Cc1cccc(CNCCc2c[nH]c3ccccc23)c1 was read as CDC25B-CDK2 inh 16* and TAR Tat displ 0.75.
For NC(N)=N/N=C/c1ccc(/C=N/N=C(N)N)cc1 the results were CDC25B-CDK2 inh 7.6*.
For Cc1ccc(C)c(C2SCC(=O)Nc3n[nH]c(C)c32)c1 (stereo not given) the results were CDC25B-CDK2 inh -1.8 and TAR Tat displ 3.2.
Screening C=CC[N+]12CN3CN(CN(C3)C1)C2 returned CDC25B-CDK2 inh 4.3*.
`CNCCc1c[nH]c2ccc(O)cc12` gave CDC25B-CDK2 inh 9.8*.
c1ccc(-n2cccc2-c2nc(N3CC3)nc(N3CC3)n2)cc1 was read as CDC25B-CDK2 inh 16*.
`O=[N+]([O-])/C=C/c1ccc(Cl)cc1Cl` gave CDC25B-CDK2 inh -1.
`Cc1nn(-c2ccccc2Cl)c2c1C(c1cc(F)ccc1F)SCC(=O)N2` (stereo not given) gave CDC25B-CDK2 inh -0.29 and TAR Tat displ 0.97.
Cc1nc2ccccc2c(=O)n1C1CCNCC1 was read as TAR Tat displ 2.2.
C=CCOc1ccc(C2SCC(=O)Nc3c2c(C)nn3-c2ccc(C)cc2)cc1 (stereo not given) was read as CDC25B-CDK2 inh -1.2 and TAR Tat displ 1.2.
`CCCCCn1c(N)c(C(=O)OC)c2nc3ccccc3nc21` gave CDC25B-CDK2 inh 1.8 and TAR Tat displ 0.97.
CCc1nc(N2CCNCC2)c(C#N)c2c1COC(C)(C)C2 was read as CDC25B-CDK2 inh -2.2 and TAR Tat displ -0.57.
For CCCCOP(O)(=S)OCCCC the results were CDC25B-CDK2 inh -0.76.
Screening C#CCOc1ccc(C2SCC(=O)Nc3c2c(C)nn3-c2nc(C)cc(C)n2)cc1OC (stereo not given) returned CDC25B-CDK2 inh -2.3 and TAR Tat displ -0.4.
Screening O=C1C2CCN(CC2)C1Cc1ccco1 (stereo not given) returned CDC25B-CDK2 inh 12*.
Screening Fc1ccc(CNCCc2c[nH]c3ccccc23)cc1F returned CDC25B-CDK2 inh 16* and TAR Tat displ -0.12.
CNCCc1c[nH]c2ccccc12 was read as CDC25B-CDK2 inh -0.91.
`COc1ccc(CCNC2(C#N)CCCCC2)cc1OC` gave CDC25B-CDK2 inh -0.88.
CN1CSC2=C(C#N)C(c3cccc(Br)c3)CC(=O)N2C1 (stereo not given) was read as CDC25B-CDK2 inh 5.2* and TAR Tat displ 0.16.
For NCCc1c[nH]c2ccccc12 the results were CDC25B-CDK2 inh -0.02 and TAR Tat displ 0.19.
For c1coc(CNCCc2c[nH]c3ccccc23)c1 the results were CDC25B-CDK2 inh 14* and TAR Tat displ -0.14.
CC1=C2C(=O)[C@H]3[C@@H](CC=C4C[C@@H](O)CC[C@@]43C)[C@@H]2CC[C@]12O[C@@H]1C[C@H](C)CN[C@H]1[C@H]2C was read as TAR Tat displ 0.43.
For O=[N+]([O-])c1ccc(O)c([N+](=O)[O-])c1 the results were TAR Tat displ 1.9.
For C[C@H](N)[C@H](O)c1ccc(O)c(O)c1 the results were TAR Tat displ 8.2*.
For COc1cc2c3c(c1OC)-c1ccccc1CC3N(C)CC2 (stereo not given) the results were TAR Tat displ -9.2.
CC(C)N1CCc2nc3sc(C(N)=O)c(N)c3cc2C1 was read as CDC25B-CDK2 inh -2.4 and TAR Tat displ -0.07.
O=C(O)CN(CC(=O)O)[N+](=O)[O-] was read as CDC25B-CDK2 inh -0.1.
`N#CC1=C(N)Oc2c(c(=O)oc3ccccc23)C1c1cccc(Br)c1` (stereo not given) gave CDC25B-CDK2 inh -2.
Cc1nn(CC(=O)N2CCC3(CC2)OCCO3)c(=O)c2cc3sccc3n12 was read as CDC25B-CDK2 inh -1.2.

Compound activity: PubChem BioAssay, Center for Chemical Genomics, University of Michigan
